Data taken from PubChem BioAssay (Tox21).
Several values for one entry are separate records, joined by “and”; a condition that tells them apart may be missing. Identical values can stand only once. Results filed as inconclusive are left out. A call without a number means that no potency is given here. More than one record can exist for a structure, and the calls need not agree. Activity calls are given as the source filed them. Unless noted, the call rests on the fitted dose curve; in most records, active means well fitted curve in the direction sought with a large enough effect in the repeat runs; inconclusive means weak or mixed curves; inactive means no such curve, though single readings can be large; an effect the other way counts as inactive or inconclusive.

Tests used:
[1] = qHTS assay to identify aromatase inhibitors - cell viability counter screen (AID 743084); conditions: MCF-7 aro ERE viability, CellTiter-Fluor, 24 h; series mostly up to 70.3 µM;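 further: cells stimulated with testosterone during compound exposure; nearly all actives have a fitted effect of over 55% in size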
[2] = target: Aryl hydrocarbon receptor (Homo sapiens) (UniProt P35869); assay: qHTS assay to identify small molecule that activate the aryl hydrocarbon receptor (AhR) signaling pathway (AID 743085); conditions: HepG2 AhR-luc (HG2L7.5c1), luciferase, 24 h; series mostly up to 70.3 µM; further: nearly all actives have a fitted effect of over 15% in size; further: potency means the concentration at half of the fitted maximal effect;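 on activation: HG2L7.5c1 human HepG2 liver cells with stably integrated DRE-driven firefly reporter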
Procedure, shortened: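 HepG2 cells stably carrying a 20-DRE firefly luciferase reporter (HG2L7.5c1) treated with compound for 24 hr at 37C. Luciferase read by ONE-Glo luminescence, with CellTiter-Fluor viability read first.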

[3] = qHTS assay to identify small molecule that activate the aryl hydrocarbon receptor (AhR) signaling pathway - cell viability counter screen (AID 743086); conditions: HepG2-AhR-luc viability, CellTiter-Fluor, 24 h; series mostly up to 70.3 µM;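 further: HepG2 liver cells carrying the AhR DRE luciferase reporter; nearly all actives have a fitted effect of over 45% in size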
Procedure, shortened: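 HepG2-AhR-luc (HG2L7.5c1) cells, 4000/well, were preincubated 5 h at 37C, exposed to compound in qHTS format for 24 hr at 37C, then given CellTiter-Fluor for 30 min; viability was read as fluorescence in the reporter wells.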

[4] = qHTS assay to identify small molecule antagonists of the peroxisome proliferator-activated receptor gamma (PPARg) signaling pathway - cell viability counter screen (AID 743194); conditions: PPARg-bla HEK293H viability, CellTiter-Glo luminescence, 17 h, co-treated with 50 nM rosiglitazone; series mostly up to 62.6 µM; further: nearly all actives have a fitted effect of over 55% in size
Procedure, shortened: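 PPARg-UAS-bla HEK293H cells were plated, rested 5 h at 37 C, then treated with compounds plus rosiglitazone (50 nM final) for 17 h at 37 C; viability was then read by CellTiter-Glo luminescence after 30 min at room temperature.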

[5] = qHTS assay for small molecule agonists of the antioxidant response element (ARE) signaling pathway (AID 743202; active means well fitted activation curve with a large enough effect in the signal ratio in the repeat runs, not every such curve was filed as active; the % refers to the signal ratio); conditions: HepG2 ARE-bla reporter, beta-lactamase FRET, 16 h; series mostly up to 73.3 µM
Procedure, shortened: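 Read-out: LiveBLAzer B/G FRET substrate fluorescence after 2 h at room temperature, following 16 h compound treatment at 37 C of HepG2 cells carrying an ARE-driven beta-lactamase reporter.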

[6] = qHTS assay for small molecule agonists of the antioxidant response element (ARE) signaling pathway - cell viability counter screen (AID 743203; calls by dose curve; further: nearly all actives have a fitted effect of over 55% in size); conditions: ARE-bla HepG2 viability, CellTiter-Glo luminescence, 16 h; series mostly up to 73.3 µM
Procedure, shortened: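 CellSensor ARE-bla HepG2 cells, 2,000 per well, rested 5 hrs at 37C/5% CO2, then exposed to compound in DMSO for 16 hrs; viability read as CellTiter-Glo luminescence after 30 min at room temperature, in the reporter wells.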

[7] = qHTS assay for small molecule activators of the heat shock response signaling pathway - cell viability counter screen (AID 743209); conditions: HSE-bla HeLa viability, CellTiter-Glo luminescence, 5 h; series mostly up to 62.6 µM; further: nearly all actives have a fitted effect of over 50% in size
Procedure, shortened: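 CellSensor HSE-bla HeLa cells, plated overnight at 37 C/5% CO2, were exposed to compounds in DMSO for 5 h at 37 C. Viability was then read in the same wells by CellTiter-Glo luminescence after 30 min at room temperature.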

[8] = qHTS assay for small molecule activators of the heat shock response signaling pathway (AID 743210; active means well fitted activation curve with a large enough effect in the signal ratio in the repeat runs, with a control signal flat, not every such curve was filed as active; the % refers to the signal ratio); conditions: HeLa HSE-bla reporter, beta-lactamase ratio, 5 h; series mostly up to 62.6 µM
Procedure, shortened: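 HSE-bla HeLa cells (beta-lactamase reporter under heat shock response elements) were exposed to compounds for 5 h at 37 C, then loaded with LiveBLAzer B/G FRET substrate for 2.5 h at room temperature before fluorescence reading.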

[9] = qHTS assay to identify small molecule agonists of the peroxisome proliferator-activated receptor delta (PPARd) signaling pathway - cell viability counter screen (AID 743211); conditions: PPARd-bla HEK293H viability, CellTiter-Glo luminescence, 17 h; series mostly up to 62.6 µM; further: nearly all actives have a fitted effect of over 55% in size
Procedure, shortened: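 PPARd-bla HEK293H cells (3000/well) were pre-incubated 5 h at 37 C, then exposed to compound for 17 h at 37 C. After 2 h with LiveBLAzer substrate, CellTiter-Glo was added to the same wells; luminescence read after 30 min at room temperature.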

[10] = target: Peroxisome proliferator-activated receptor delta (Homo sapiens) (UniProt Q03181); assay: qHTS assay to identify small molecule agonists of the peroxisome proliferator-activated receptor delta (PPARd) signaling pathway (AID 743212; calls by dose curve); conditions: HEK293H PPARd-UAS-bla, beta-lactamase FRET ratio, 17 h; series mostly up to 62.6 µM
Procedure, shortened: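 GeneBLAzer PPARd UAS-bla HEK293H cells (beta-lactamase reporter under UAS control), plated and rested 5 h at 37 C, then exposed to compounds in DMSO at 37 C; LiveBLAzer B/G FRET substrate added, 2 h room temperature, fluorescence read.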

[11] = qHTS assay to identify small molecule antagonists of the peroxisome proliferator-activated receptor delta (PPARd) signaling pathway - cell viability counter screen (AID 743213); conditions: PPARd-bla HEK293H viability, CellTiter-Glo luminescence, 17 h; series mostly up to 62 µM; further: nearly all actives have a fitted effect of over 50% in size
Procedure, shortened: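 HEK293H PPARd UAS-bla cells, 5 h pre-incubation, compound + L165041 300 nM final, 17 h 37 C; B/G FRET substrate 2 h RT; then CellTiter-Glo 30 min RT, luminescence.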

[12] = target: Peroxisome proliferator-activated receptor delta (Homo sapiens) (UniProt Q03181); assay: qHTS assay to identify small molecule antagonists of the peroxisome proliferator-activated receptor delta (PPARd) signaling pathway (AID 743215; active means well fitted inhibition curve with a large enough effect in the signal ratio in the repeat runs, not every such curve was filed as active; the % refers to the signal ratio;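 further: cells stimulated with agonist L165041 at 300 nM final during compound exposure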); conditions: HEK293H PPARd-UAS-bla, beta-lactamase FRET ratio, antagonist, 17 h; series mostly up to 62 µM
Procedure, shortened: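 PPARd UAS-bla HEK293H cells were pre-incubated 5 h at 37 C, then given test compounds in DMSO plus agonist L165041 (300 nM final). After 17 h at 37 C, beta-lactamase FRET substrate was added; fluorescence read after 2 h at room temperature.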

[13] = qHTS assay to identify small molecule antagonists of the farnesoid-X-receptor (FXR) signaling pathway - cell viability counter screen (AID 743221; active means well fitted cell-killing curve with a large enough effect in the repeat runs, not every such curve was filed as active; further: nearly all actives have a fitted effect of over 50% in size); conditions: FXR-bla HEK293T viability, CellTiter-Glo luminescence, 16 h; series mostly up to 62.6 µM
Procedure, shortened: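 GeneBLAzer FXR-UAS-bla HEK 293T cells, compound plus chenodeoxycholic acid (50 uM final), 16 h at 37 C. CellTiter-Glo added to the same wells after the beta-lactamase read; luminescence read after 30 min at room temperature as viability.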

[14] = target: Vitamin D3 receptor (Homo sapiens) (UniProt P11473); assay: qHTS assay to identify small molecule agonists of the vitamin D receptor (VDR) signaling pathway (AID 743222; calls by dose curve); conditions: HEK293T VDR-UAS-bla, beta-lactamase FRET ratio, 16 h; series mostly up to 63.5 µM
Procedure, shortened: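 VDR-bla cells were plated 4 h at 37C/5% CO2, then exposed to compounds in DMSO for 16 h. After LiveBLAzer B/G FRET substrate addition and 2 h at room temperature, beta-lactamase reporter fluorescence was read.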

[15] = target: Bile acid receptor (Homo sapiens) (UniProt Q96RI1); assay: qHTS assay to identify small molecule antagonists of the farnesoid-X-receptor (FXR) signaling pathway (AID 743217; active means well fitted inhibition curve with a large enough effect in the signal ratio in the repeat runs, not every such curve was filed as active; the % refers to the signal ratio); conditions: HEK293T FXR-UAS-bla, beta-lactamase ratio, CDCA-stimulated, 16 h; series mostly up to 62.6 µM
Procedure, shortened: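 FXR-UAS-bla HEK 293T cells pre-incubated 5 h at 37 °C, then exposed to compounds with chenodeoxycholic acid (50 uM final) for 16 h at 37 °C. Beta-lactamase reporter read by LiveBLAzer B/G FRET substrate fluorescence after 2 h at room temperature.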

[16] = target: Bile acid receptor (Homo sapiens) (UniProt Q96RI1); assay: qHTS assay to identify small molecule agonists of the farnesoid-X-receptor (FXR) signaling pathway (AID 743220; active means well fitted activation curve with a large enough effect in the signal ratio in the repeat runs, not every such curve was filed as active; the % refers to the signal ratio); conditions: HEK293T FXR-UAS-bla, beta-lactamase FRET ratio, 16 h; series mostly up to 62.6 µM
Procedure, shortened: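 Beta-lactamase reporter under UAS control in GeneBLAzer FXR HEK 293T cells (5000/well) measured with LiveBLAzer FRET substrate after 2 h at room temperature. Compound exposure lasted 16 h at 37C.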

[17] = target: Vitamin D3 receptor (Homo sapiens) (UniProt P11473); assay: qHTS assay to identify small molecule antagonists of the vitamin D receptor (VDR) signaling pathway (AID 743223; active means well fitted inhibition curve with a large enough effect in the signal ratio in the repeat runs, not every such curve was filed as active; the % refers to the signal ratio); conditions: VDR-UAS-bla HEK293T, beta-lactamase FRET ratio, 16 h; series mostly up to 61 µM
Procedure, shortened: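 VDR-bla cells were treated with compound plus 3 nM final 1alpha,25-dihydroxyvitamin D3 for 16 h at 37C. Beta-lactamase reporter read by B/G FRET substrate fluorescence after 2 h at room temperature. qHTS format.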

[18] = qHTS assay to identify small molecule agonists of the farnesoid-X-receptor (FXR) signaling pathway - cell viability counter screen (AID 743218); conditions: FXR-bla HEK293T viability, CellTiter-Glo luminescence, 16 h; series mostly up to 62.6 µM; further: nearly all actives have a fitted effect of over 45% in size
Procedure, shortened: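 FXR-UAS-bla HEK 293T cells, plated 5 h at 37 C, were exposed to compounds for 16 h at 37 C. CellTiter-Glo was then added to the same wells as the bla readout; luminescence read after 30 min at room temperature.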

Aryl hydrocarbon receptor (Homo sapiens), sequence (P35869 whole entry, looked up): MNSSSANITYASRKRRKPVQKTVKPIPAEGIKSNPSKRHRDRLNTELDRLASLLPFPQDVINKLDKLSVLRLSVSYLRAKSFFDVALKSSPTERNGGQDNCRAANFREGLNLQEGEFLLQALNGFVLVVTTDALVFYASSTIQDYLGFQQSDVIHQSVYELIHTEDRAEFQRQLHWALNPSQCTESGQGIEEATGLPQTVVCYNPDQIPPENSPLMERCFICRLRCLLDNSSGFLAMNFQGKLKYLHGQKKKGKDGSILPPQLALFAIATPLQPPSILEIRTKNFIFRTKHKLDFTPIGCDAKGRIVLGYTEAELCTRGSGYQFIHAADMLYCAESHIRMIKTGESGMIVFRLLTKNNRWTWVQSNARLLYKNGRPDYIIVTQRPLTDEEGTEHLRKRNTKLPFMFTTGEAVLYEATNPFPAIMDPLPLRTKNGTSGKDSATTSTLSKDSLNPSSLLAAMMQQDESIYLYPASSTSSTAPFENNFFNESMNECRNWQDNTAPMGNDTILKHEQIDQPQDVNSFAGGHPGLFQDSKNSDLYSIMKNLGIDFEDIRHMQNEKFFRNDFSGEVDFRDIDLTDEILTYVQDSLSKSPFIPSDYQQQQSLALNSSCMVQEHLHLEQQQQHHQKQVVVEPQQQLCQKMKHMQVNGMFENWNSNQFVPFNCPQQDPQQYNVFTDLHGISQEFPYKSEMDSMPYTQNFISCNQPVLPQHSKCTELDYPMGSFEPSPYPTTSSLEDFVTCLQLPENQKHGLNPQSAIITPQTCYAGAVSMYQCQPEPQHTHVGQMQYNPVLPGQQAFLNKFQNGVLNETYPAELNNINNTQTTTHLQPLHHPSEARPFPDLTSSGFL
Vitamin D3 receptor (Homo sapiens), sequence (P11473 whole entry, looked up): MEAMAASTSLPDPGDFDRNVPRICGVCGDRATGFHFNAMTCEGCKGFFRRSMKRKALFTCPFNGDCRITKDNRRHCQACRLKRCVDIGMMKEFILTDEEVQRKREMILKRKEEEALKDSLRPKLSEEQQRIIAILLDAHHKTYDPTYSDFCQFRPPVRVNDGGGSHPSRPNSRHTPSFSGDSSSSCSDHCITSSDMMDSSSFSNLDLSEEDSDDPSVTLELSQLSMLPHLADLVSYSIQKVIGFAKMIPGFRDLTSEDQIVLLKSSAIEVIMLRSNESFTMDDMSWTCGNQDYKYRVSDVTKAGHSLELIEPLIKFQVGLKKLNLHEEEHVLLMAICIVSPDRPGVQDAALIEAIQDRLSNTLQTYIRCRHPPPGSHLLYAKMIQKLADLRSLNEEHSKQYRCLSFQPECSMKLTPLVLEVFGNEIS
Peroxisome proliferator-activated receptor delta (Homo sapiens), sequence (Q03181 whole entry, looked up): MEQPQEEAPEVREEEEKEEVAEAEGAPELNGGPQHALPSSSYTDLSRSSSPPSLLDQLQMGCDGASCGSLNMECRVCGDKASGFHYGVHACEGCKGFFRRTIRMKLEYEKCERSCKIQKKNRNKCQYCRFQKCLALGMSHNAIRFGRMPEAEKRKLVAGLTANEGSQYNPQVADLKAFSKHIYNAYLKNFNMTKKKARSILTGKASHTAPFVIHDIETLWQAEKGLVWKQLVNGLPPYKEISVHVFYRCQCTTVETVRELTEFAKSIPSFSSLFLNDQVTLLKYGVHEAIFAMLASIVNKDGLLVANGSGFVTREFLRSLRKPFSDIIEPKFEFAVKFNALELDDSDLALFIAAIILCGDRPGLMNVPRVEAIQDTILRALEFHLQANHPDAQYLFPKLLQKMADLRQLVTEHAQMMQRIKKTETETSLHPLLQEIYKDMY
Bile acid receptor (Homo sapiens), sequence (Q96RI1 whole entry, looked up): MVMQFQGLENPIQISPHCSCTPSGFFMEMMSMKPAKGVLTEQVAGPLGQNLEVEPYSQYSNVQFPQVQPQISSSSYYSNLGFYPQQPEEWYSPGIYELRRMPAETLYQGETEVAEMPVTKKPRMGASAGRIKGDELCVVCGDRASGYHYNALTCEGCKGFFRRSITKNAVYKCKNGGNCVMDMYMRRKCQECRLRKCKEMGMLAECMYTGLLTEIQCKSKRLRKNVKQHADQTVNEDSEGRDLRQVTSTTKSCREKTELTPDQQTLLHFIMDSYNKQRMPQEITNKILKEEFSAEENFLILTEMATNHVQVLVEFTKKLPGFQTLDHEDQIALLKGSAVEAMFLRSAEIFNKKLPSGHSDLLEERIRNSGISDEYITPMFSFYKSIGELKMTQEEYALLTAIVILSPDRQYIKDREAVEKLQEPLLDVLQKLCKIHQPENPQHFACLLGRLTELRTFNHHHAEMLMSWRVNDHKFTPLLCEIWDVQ

Structure (SMILES)	Potency [1]	Potency [2]	Potency [3]	outcome [4]	Potency [5]	Potency [6]	outcome [7]	outcome [8]	Potency [9]	outcome [10]	Potency [11]	Potency [12]	Potency [13]	outcome [14]	outcome [15]	outcome [16]	outcome [17]	Potency [18]
CCOC(=O)c1ccc(C)cc1	inactive	inactive	inactive	inactive	inactive	inactive	inactive	inactive	inactive	inactive	inactive	inactive	inactive	inactive				
CCCCOCCOCCOCc1cc2c(cc1CCC)OCO2	inactive	inactive and 18 µM (active)	inactive	inactive	inactive	inactive		inactive			inactive		inactive		inactive	inactive		
O=S(O)CO	inactive	inactive	inactive	inactive	inactive	inactive	inactive	inactive		inactive			inactive	inactive	inactive	inactive		
CC(C)NC(=O)NC(C)C	inactive	inactive	inactive	inactive		inactive	inactive	inactive	inactive	inactive		inactive	inactive	inactive	inactive		inactive	
CS(=O)(=O)O	inactive	inactive	inactive	inactive	inactive	inactive	inactive	inactive	inactive				inactive	inactive	inactive	inactive	inactive	
CC(C)(C)c1nnc(NS(=O)(=O)c2ccccc2)s1	inactive	inactive	inactive	inactive		inactive	inactive	inactive	inactive	inactive	inactive	inactive	inactive	inactive			inactive	inactive
CN1CCC(=C2c3ccccc3CC(=O)c3sccc32)CC1	inactive	inactive	inactive	inactive		inactive	inactive	inactive	inactive	inactive			inactive	inactive	inactive		inactive	inactive
OC1CCCCC1c1ccccc1 (centres undefined)	inactive	inactive	inactive	inactive	inactive	inactive	inactive	inactive	inactive			inactive	inactive	inactive			inactive	inactive
